Assay outcomes from PubChem BioAssay.
Only some compounds are listed: those with a hit (about 1.2% of all), similar ones and a draw of the others.
GLA spleen mod – qHTS Assay for Inhibitors and Activators of Human alpha-Galactosidase From Spleen Homogenate; human spleen homogenate, 4MU-alpha-Gal fluorescence, 40 min; Potency, µM (top dose mostly 80 µM), without a hit: top-dose activity change, negative = inhibition, actives largely listed as inhibitors; 0.008% of 240,000 active;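 further: potency means the concentration at half of the fitted maximal effect; 0% = enzyme with vehicle and -100% = no enzyme basal signal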
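Human spleen homogenate (1 ug) was the enzyme source, with 4-methylumbelliferyl-alpha-D-galactopyranoside (1 mM final) in pH 5.0 citrate buffer with 0.01% Tween-20. Compounds were titrated; after 40 min at 37C, NaOH/glycine stop, 4-MU fluorescence read; AC50 from Hill fits.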
HTT cytoprotect – qHTS Multiplex Assay to Identify Dual Action Probes in a Cell Model of Huntington: Cytoprotection (ATP) | PC12 HTT-Q103 induced, cytoprotection, ATP luminescence, 40 h | AID 1471, 2008 | Potency, µM (series often up to 56.4 µM), inactives show cytoprotection (ATP increase), actives largely listed as activators | 0.14% of 230,000 active; further: potency means the concentration at half of the fitted maximal effect; % of control where 0% means no effect; nearly all actives have a fitted effect of over 45% in size
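Readout: ATPlite luminescence (ATP level). Model: stable PC12, inducible Htt exon1 Q103-GFP. Inducer: tebufenozide, 100 nM final. Compounds: dose series. No G418 in medium.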
PKM2 activator – qHTS Assay for Activators of Human Muscle isoform 2 Pyruvate Kinase | Potency, µM (highest dose often 57.5 µM), without a hit: at the highest dose activation, usual class: activators | purified PKM2, Kinase-Glo ATP luminescence, activation; response scale: 0% is enzyme alone, no compound | Pyruvate kinase PKM (Homo sapiens), P14618 | AID 1631, 2009 | 0.34% of 260,000 active; further: potency means the concentration at half of the fitted maximal effect; on the % scale 0 is the no-effect control and ±100 the full control effect; nearly all actives have a fitted effect of over 55% in size
Target sequence (P14618 whole entry, looked up, canonical isoform): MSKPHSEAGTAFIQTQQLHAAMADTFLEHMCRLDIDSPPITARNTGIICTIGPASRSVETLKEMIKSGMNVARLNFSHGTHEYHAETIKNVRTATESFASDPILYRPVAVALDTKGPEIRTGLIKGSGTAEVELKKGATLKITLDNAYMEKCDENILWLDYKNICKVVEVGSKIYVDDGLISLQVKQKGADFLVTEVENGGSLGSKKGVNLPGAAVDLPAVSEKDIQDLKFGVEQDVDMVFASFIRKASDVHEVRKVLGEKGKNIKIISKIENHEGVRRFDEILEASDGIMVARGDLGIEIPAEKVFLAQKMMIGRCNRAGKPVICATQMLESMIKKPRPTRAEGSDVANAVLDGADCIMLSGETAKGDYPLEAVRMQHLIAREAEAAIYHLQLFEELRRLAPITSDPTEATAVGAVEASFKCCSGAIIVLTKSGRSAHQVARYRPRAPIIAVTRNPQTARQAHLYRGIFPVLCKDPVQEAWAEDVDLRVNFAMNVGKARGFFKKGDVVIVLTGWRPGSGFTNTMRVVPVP
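Purified hPK-M2 (>95% pure) converted ADP (0.1 mM final) to ATP with 0.5 mM PEP in 50 mM imidazole pH7.2, KCl, MgCl2, Tween 20, BSA; 1 h at room temperature. ATP detected by Kinase-Glo luminescence.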
HTT aggregate – qHTS Multiplex Assay to Identify Dual Action Probes in a Cell Model of Huntington: Aggregate Formation (GFP) | PC12 HttQ103-GFP aggregates, Acumen cytometry, 40 h | Potency, µM (series often up to 46.1 µM), for the others: at the highest dose activity change, negative = inhibition, usual class: inhibitors | 1.1% of 220,000 active | AID 1688, 2009; further: potency means the concentration at half of the fitted maximal effect; on the % scale 0 is the no-effect control and ±100 the full control effect; nearly all actives have a fitted effect of over 60% in size
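Quantitative HTS on tebufenozide-induced (100 nM) PC12 cells stably expressing polyQ103 Huntingtin exon 1–GFP. Reduction of bright GFP aggregates, detected by laser scanning cytometry after lysis, identified actives across the titration.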
GLA inh pH 4.5 – qHTS Assay for Inhibitors of Human alpha-Galactosidase at pH 4.5. Alpha-galactosidase A (Homo sapiens), P06280. activity change, negative = inhibition, % at 105 µM. 230,000 tested, under 10 active. purified enzyme, 4-MU-alpha-Gal fluorescence, pH 4.5. AID 1467, 2008;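 further: 0% = full activity with enzyme and -100% = basal without enzyme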
Active calls of the source: *; ? = inconclusive; . = no result given; [ ] = another dose, or the depositor's remark. The call rests on the fitted dose curve; in most records, active means well fitted curve in the direction sought with a large enough effect; inconclusive means small, poorly fitted or top-dose-only effect, or another doubt; inactive means no such curve, though single readings can be large; an effect the other way counts as inactive or inconclusive.

SMILES | GLA spleen mod | HTT cytoprotect | PKM2 activator | HTT aggregate | GLA inh pH 4.5
COc1ccc(CNC(=O)N2CCN(S(=O)(=O)c3ccc(C)cc3C)CC2)cc1 | . | . | 4.47µM* | . | .
C=CCn1c(NC(=O)c2ccccc2)c(C#N)c2nc3ccccc3nc21 | . | -24.7%[10 µM] | . | . | .
COCCCNC(=S)N1CCN(S(=O)(=O)c2ccc(OC)cc2)CC1 | -3.4% | -16.2% | 0.891µM* | 18.2% | 1.9
CCc1nnc(NC(=O)c2cccc(C(=O)Nc3nnc(CC)s3)n2)s1 | 7.9% | -79.5%[0.074 µM] | 4.4% | 0.891µM* | 6.3
COc1ccc(CNC(=O)OCCN2CCN(S(=O)(=O)c3ccc(C)cc3)CCC2=O)cc1 | 1.7% | . | 6.0% | -6.2% | 6.9
FC(F)(F)c1cnc(NNC(=S)Nc2ccccc2Cl)c(Cl)c1 | -0.2% | 27.4%[10 µM] | -4.5% | 22.4µM* | -12.6
Cn1cc(C(=O)c2ccc(Cl)cc2Cl)cc1C(=O)N/N=C(\N)COc1ccc(Cl)cc1 | 4.4% | -13.5%[10 µM] | 0.6% | -15.0%[9.22 µM] | -2.6
Cc1sc2ncnc(N/N=C/c3ccc(O)cc3)c2c1C | 7.0% | 8.5%[10 µM] | -0.8% | -30.5% | -2.9
CCOC(=O)c1sc(NC(=O)CSc2n[nH]c(-c3ccc(Cl)cc3Cl)n2)c(C#N)c1C | -1.1% | -66.2% | -0.7% | 12.6µM* | 3.3
CC(=O)Nc1sc(N/N=C/c2ccccc2F)nc1-c1ccc(C)cc1 | 9.0% | 13.2%[10 µM] | 10µM* | 13.3%[9.22 µM] | -8.1
O=C(c1ccc(Cn2cc(Cl)cn2)cc1)N1CCN(c2ccccc2)CC1 | -5.4% | -5.0%[0.074 µM] | 15.8µM* | 11.4% | -4.5
COc1ccc(-c2cn(-c3ccc(OC)cc3)c3[n+]2-c2ccccc2CC3)cc1 | -3.6% | -50.4%[10 µM] | -22.0% | ? | -2.3
Oc1cc(O)c2c(c1)O[C@H](c1ccc(O)c(O)c1)[C@@H](O)[C@@H]2c1c(O)cc(O)c2c1O[C@@H](c1ccc(O)c(O)c1)[C@H](O)C2 | . | -4.4%[10 µM] | . | . | .
Cc1nn(-c2ccccc2)c(N)c1N=Nc1ccccc1 | -26.5% | . | -2.6% | -4.6% | -4.6
CCc1ccc(/C=C/C(=O)c2c(C)cc(C)[nH]c2=O)cc1 | 0.8% | 8.7%[10 µM] | 3.0% | 25.1µM* | 7.3
Cc1ccc(C)c2c1[nH]c1ccccc12 | 2.5% | 33.8% | 1.8% | 3.7% | -0.9
CNCC[C@H](Oc1ccccc1OC)c1ccccc1 | 1.6% | -4.4% | . | . | -1.5
Cc1ccc(S(=O)(=O)CC(=O)c2ccc([N+](=O)[O-])cc2)cc1 | 1.8% | 11.5%[10 µM] | 22.4µM* | 19.4%[9.22 µM] | -2.4
CCC(=O)Nc1ccc(S(=O)(=O)Nc2nccs2)cc1 | . | . | -1.3%[11.5 µM] | . | .
COc1cccc(NC(=S)N(CCCN2CCOCC2)Cc2cn(C)c3ccccc23)c1 | -7.9% | -52.9%[10 µM] | -5.8% | 11.2µM* | -1.8
CCOc1ccc(N(CC(=O)Nc2ccc(C)c(C)c2)S(=O)(=O)c2c(C)noc2C)cc1 | 1.9% | 17.8%[10 µM] | 4.5% | 20µM* | -15.7
COc1cccc(NC(=O)Cn2c(=O)n(CCC(=O)NCc3ccco3)c(=O)c3ccccc32)c1 | -2.7% | 3.16µM* | -1.2% | 20.7% | 7.3
C/C=C/OC(=O)NC(c1cccc(C)c1)[C@@]1(C(=O)OCC)CCCC1=O (some centres not stated) | 5.2%[17.5 µM] | -10.1%[10 µM] | . | . | .
Cn1c(N)c(C(=O)COC(=O)c2ccc(Cl)nc2)c(=O)n(C)c1=O | -0.6% | 3.16µM* | -1.0% | -6.7% | -7.9
CCN(CC)CCC[C@H](C)Nc1c2ccc(Cl)cc2nc2ccc(OC)cc12 | -0.2%[29.1 µM] | -75.6%[17.1 µM] | . | ? | -1.0
CC1CCCCC1NC(=O)CCCn1c(=S)[nH]c2ccccc2c1=O (configuration not stated) | -3.5% | -20.6% | -0.1% | -3.4% | -5.3
CCN1c2ccccc2N(C)C1(C)c1ccccc1 (configuration not stated) | 3.7% | 16.1%[10 µM] | 12.3% | 12.6µM* | 7.6
COc1cccc(/C=N/NC(=O)CN2CC(c3ccccc3)CC2=O)c1O (configuration not stated) | 2.1% | . | -13.5% | 3.55µM* | -0.6
Cc1ccc(Oc2ccc(NC(=O)c3ccco3)cc2)cc1 | 14.6% | -25.1% | -17.7% | 22.4µM* | -5.0
